Test results published in PubChem BioAssay (Tox21).
Records with an inconclusive call do not appear. A number with no mark means an inactive call. Calls follow the shape of the dose curve; as a rule, active = well fitted curve in the direction sought with a large enough effect in the repeat runs; inconclusive = weak or mixed curves; inactive = no such curve, though single readings can be large; an effect the other way counts as inactive or inconclusive.

Experiment: qHTS assay for identifying genotoxic compounds that show differential cytotoxicity against isogenic chicken DT40 cell lines with known DNA damage response pathways - Rad54/Ku70 mutant cell line (AID 743015); also: nearly all actives have a fitted effect of over 60% in size
Conditions: DT40 Rad54/Ku70 mutant viability, CellTiter-Glo, 40 h; series mostly up to 66.8 µM; activity change, negative = cytotoxicity: at the top concentration
% is scaled to controls: 0 for no effect and ±100 for the full control effect.

Row | Compound | activity change, negative = cytotoxicity
1 | O=C(O)Cc1ccccc1Oc1ccc(Cl)cc1Cl | 9.18%
2 | CC(C)c1cc(C(C)C)cc(C(C)C)c1 | 5.33%
3 | CN(C)CCc1c[nH]c2ccc(CS(=O)(=O)N3CCCC3)cc12 | 11.9%
4 | CC(C)(O)c1ccc(C(C)(C)O)cc1 | -0.714%
5 | COc1cc2nc(N3CCN(C(=O)C4CCCO4)CC3)nc(N)c2cc1OC (stereo not given) | 4.61%
6 | Cc1cc(C)c(C)c(C)c1 | -1.58%
7 | Cc1ccc(S(=O)(=O)NC(=O)NN2CC3CCCC3C2)cc1 (stereo not given) | -0.552% [at 30.7 µM]
8 | CCCCCCCCCCCC(C)=O | -3.86%
9 | CC[N+](C)(CC)CC | 8.6%
10 | CC(=O)Oc1ccc(C(C)=O)cc1 | -0.71% [at 95.1 µM]
11 | CCN1CCN(C(=O)N[C@@H](C(=O)N[C@@H]2C(=O)N3[C@@H]2SC(C)(C)[C@H]3C(=O)O)c2ccccc2)C(=O)C1=O | 13.5%
12 | CC1(C)CC(N)CC(C)(C)N1 | 16.1%
13 | O=C(OOC(=O)c1ccccc1)c1ccccc1 | 13.2%
14 | N#CC1(N)CCCCC1 | -2.38% [at 95.1 µM]
15 | CC(=O)SCC(CC(=O)c1ccc(C)cc1)C(=O)O (stereo not given) | -5.85%
16 | COc1cc(C(=O)NC2CCCNC2)cc(OC)c1OC (stereo not given) | 0.985%
17 | C=COCCCCO | -5.5%
18 | CC(C)=CCC/C(C)=C\C#N | 3.95%

Row | Compound | activity change, negative = cytotoxicity
19 | CCCCCCCCS(=O)(=O)O | 5.49% [at 95.1 µM]
20 | Cc1cc(N)no1 | 3.81% [at 95.1 µM]
21 | CC1(C)S[C@@H]2[C@H](NC(=O)Cc3ccccc3)C(=O)N2[C@H]1C(=O)O (tested in a mixture with another compound) | 3.96%
22 | O=Cc1ccc(C(=O)O)cc1 | 2.2% [at 95.1 µM]
23 | CCC(C)(C)C | 4.05% [at 95.1 µM]
24 | O=C(c1ccccc1)c1cccc(O)c1 | 0.916% [at 95.1 µM]
25 | c1coc(Cn2cccc2)c1 | -8.82%
26 | CN(C)CCCN(C)C | 3.34% [at 8.55 µM]
27 | C=CC(C)(CCC=C(C)C)OC(=O)C(C)C (stereo not given) | -5.7%
28 | CC[C@@]1(c2ccccc2)NC(=O)N(C)C1=O | 11.8%
29 | CCCCNCC | 7.74%
30 | CCC(=O)OCCOc1ccccc1 | -7.43%
31 | CCN(CC)CC | 0.11% [at 95.1 µM]
32 | C=CCn1cc[n+](C)c1 | -0.366% [at 95.1 µM]
33 | CCCCN(CCCC)CCCCCCN(CCCC)CCCC | 4.61%
34 | C/C=C(\C)C(=O)OC/C=C(\C)CCC=C(C)C | -17.2%
35 | CCCCN1C(=O)c2ccccc2C1=O | -15.2% [at 95.1 µM]

Experiment: qHTS assay to identify small molecule antagonists of the androgen receptor (AR) signaling pathway - cell viability counter screen (AID 743033; also: nearly all actives have a fitted effect of over 45% in size)
Conditions: AR-bla HEK293 viability, CellTiter-Glo luminescence, 16 h; series mostly up to 58.5 µM; activity change, negative = cytotoxicity: at the top concentration

Row | Compound | activity change, negative = cytotoxicity
36 | O=C(O)Cc1ccccc1Oc1ccc(Cl)cc1Cl | -0.816%
37 | CC(C)c1cc(C(C)C)cc(C(C)C)c1 | 0.273%
38 | CN(C)CCc1c[nH]c2ccc(CS(=O)(=O)N3CCCC3)cc12 | -0.365%
39 | CC(C)(O)c1ccc(C(C)(C)O)cc1 | 1.36%
40 | COc1cc2nc(N3CCN(C(=O)C4CCCO4)CC3)nc(N)c2cc1OC (stereo not given) | -12%
41 | Cc1cc(C)c(C)c(C)c1 | 2.95%
42 | Cc1ccc(S(=O)(=O)NC(=O)NN2CC3CCCC3C2)cc1 (stereo not given) | -10.7% [at 27 µM]
43 | CCCCCCCCCCCC(C)=O | 2.71%
44 | CC[N+](C)(CC)CC | 2.44%
45 | CC(=O)Oc1ccc(C(C)=O)cc1 | 5.83% [at 78.9 µM]
46 | CCN1CCN(C(=O)N[C@@H](C(=O)N[C@@H]2C(=O)N3[C@@H]2SC(C)(C)[C@H]3C(=O)O)c2ccccc2)C(=O)C1=O | 1.72%
47 | CC1(C)CC(N)CC(C)(C)N1 | 0.0661%
48 | O=C(OOC(=O)c1ccccc1)c1ccccc1 | 3.96%
49 | N#CC1(N)CCCCC1 | -0.614% [at 78.9 µM]
50 | CC(=O)SCC(CC(=O)c1ccc(C)cc1)C(=O)O (stereo not given) | -18.3%
51 | COc1cc(C(=O)NC2CCCNC2)cc(OC)c1OC (stereo not given) | 9.12%
52 | C=COCCCCO | 0.544%
53 | CC(C)=CCC/C(C)=C\C#N | 1.01%

Row | Compound | activity change, negative = cytotoxicity
54 | CCCCCCCCS(=O)(=O)O | -0.614% [at 78.9 µM]
55 | Cc1cc(N)no1 | 3.57% [at 78.9 µM]
56 | CC1(C)S[C@@H]2[C@H](NC(=O)Cc3ccccc3)C(=O)N2[C@H]1C(=O)O (tested in a mixture with another compound) | 0.751%
57 | O=Cc1ccc(C(=O)O)cc1 | -0.669% [at 78.9 µM]
58 | CCC(C)(C)C | -0.047% [at 78.9 µM]
59 | O=C(c1ccccc1)c1cccc(O)c1 | 1.02% [at 78.9 µM]
60 | c1coc(Cn2cccc2)c1 | 11%
61 | CN(C)CCCN(C)C | 3.01% [at 7.04 µM]
62 | C=CC(C)(CCC=C(C)C)OC(=O)C(C)C (stereo not given) | 7.01%
63 | CC[C@@]1(c2ccccc2)NC(=O)N(C)C1=O | 7.72%
64 | CCCCNCC | 5.6%
65 | CCC(=O)OCCOc1ccccc1 | 3.37%
66 | CCN(CC)CC | 3.24% [at 78.9 µM]
67 | C=CCn1cc[n+](C)c1 | -4.64% [at 78.9 µM]
68 | CCCCN(CCCC)CCCCCCN(CCCC)CCCC | 0.0014%
69 | C/C=C(\C)C(=O)OC/C=C(\C)CCC=C(C)C | 5.38%
70 | CCCCN1C(=O)c2ccccc2C1=O | -27.9% [at 78.9 µM]

Experiment: qHTS assay to identify small molecule antagonists of the androgen receptor (AR) signaling pathway using the MDA cell line - cell viability counter screen (AID 743041; also: nearly all actives have a fitted effect of over 45% in size)
Conditions: MDA-kb2 viability, CellTiter-Fluor, 16 h, cells co-treated with R1881 androgen agonist; series mostly up to 70.3 µM; viability change, negative = cytotoxic: at the top concentration
Procedure, shortened: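 qHTS viability read-out; MDA-kb2 AR-luc; R1881-stimulated; 16 h exposure at 37C, 0% CO2; CellTiter-Fluor, 30 min; fluorescence intensity.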

Row | Compound | viability change, negative = cytotoxic
71 | O=C(O)Cc1ccccc1Oc1ccc(Cl)cc1Cl | -1.68%
72 | CC(C)c1cc(C(C)C)cc(C(C)C)c1 | 6.82%
73 | CN(C)CCc1c[nH]c2ccc(CS(=O)(=O)N3CCCC3)cc12 | -1.9%
74 | CC(C)(O)c1ccc(C(C)(C)O)cc1 | -3.25%
75 | COc1cc2nc(N3CCN(C(=O)C4CCCO4)CC3)nc(N)c2cc1OC (stereo not given) | 27.8%
76 | Cc1cc(C)c(C)c(C)c1 | 8.42%
77 | Cc1ccc(S(=O)(=O)NC(=O)NN2CC3CCCC3C2)cc1 (stereo not given) | 4.26% [at 32.5 µM]
78 | CCCCCCCCCCCC(C)=O | -0.401%
79 | CC[N+](C)(CC)CC | -1.27%
80 | CC(=O)Oc1ccc(C(C)=O)cc1 | -5.75% [at 95 µM]
81 | CCN1CCN(C(=O)N[C@@H](C(=O)N[C@@H]2C(=O)N3[C@@H]2SC(C)(C)[C@H]3C(=O)O)c2ccccc2)C(=O)C1=O | -0.0938%
82 | CC1(C)CC(N)CC(C)(C)N1 | 26.8%
83 | O=C(OOC(=O)c1ccccc1)c1ccccc1 | 28.7%
84 | N#CC1(N)CCCCC1 | -3.31% [at 95 µM]
85 | CC(=O)SCC(CC(=O)c1ccc(C)cc1)C(=O)O (stereo not given) | 2.17%
86 | COc1cc(C(=O)NC2CCCNC2)cc(OC)c1OC (stereo not given) | 5.11%
87 | C=COCCCCO | 5.55%
88 | CC(C)=CCC/C(C)=C\C#N | 8.1%

Row | Compound | viability change, negative = cytotoxic
89 | CCCCCCCCS(=O)(=O)O | 11.2% [at 95 µM]
90 | Cc1cc(N)no1 | 0.904% [at 95 µM]
91 | CC1(C)S[C@@H]2[C@H](NC(=O)Cc3ccccc3)C(=O)N2[C@H]1C(=O)O (tested in a mixture with another compound) | 11.1%
92 | O=Cc1ccc(C(=O)O)cc1 | 3.06% [at 95 µM]
93 | CCC(C)(C)C | -1.08% [at 95 µM]
94 | O=C(c1ccccc1)c1cccc(O)c1 | 9.4% [at 95 µM]
95 | c1coc(Cn2cccc2)c1 | 3.76%
96 | CN(C)CCCN(C)C | 5.47% [at 8.47 µM]
97 | C=CC(C)(CCC=C(C)C)OC(=O)C(C)C (stereo not given) | -3.97%
98 | CC[C@@]1(c2ccccc2)NC(=O)N(C)C1=O | 8.3%
99 | CCCCNCC | 7.2%
100 | CCC(=O)OCCOc1ccccc1 | -19%
101 | CCN(CC)CC | 21.1% [at 95 µM]
102 | C=CCn1cc[n+](C)c1 | 3.69% [at 95 µM]
103 | CCCCN(CCCC)CCCCCCN(CCCC)CCCC | -0.45%
104 | C/C=C(\C)C(=O)OC/C=C(\C)CCC=C(C)C | -1.04%
105 | CCCCN1C(=O)c2ccccc2C1=O | -1.67% [at 95 µM]
